12-LOX inh – ALOX12 (human) lipoxygenase inhibition; P18054; purified 12hLO, xylenol orange hydroperoxide absorbance; Potency, µM (top dose mostly 108 µM), for the others: at the highest dose activity change, negative = inhibition, hits mostly inhibitors; 1.1% of 580,000 active; AID 1671190; also: potency is read from the fitted curve at half-maximal effect
Target sequence (P18054 whole entry, looked up): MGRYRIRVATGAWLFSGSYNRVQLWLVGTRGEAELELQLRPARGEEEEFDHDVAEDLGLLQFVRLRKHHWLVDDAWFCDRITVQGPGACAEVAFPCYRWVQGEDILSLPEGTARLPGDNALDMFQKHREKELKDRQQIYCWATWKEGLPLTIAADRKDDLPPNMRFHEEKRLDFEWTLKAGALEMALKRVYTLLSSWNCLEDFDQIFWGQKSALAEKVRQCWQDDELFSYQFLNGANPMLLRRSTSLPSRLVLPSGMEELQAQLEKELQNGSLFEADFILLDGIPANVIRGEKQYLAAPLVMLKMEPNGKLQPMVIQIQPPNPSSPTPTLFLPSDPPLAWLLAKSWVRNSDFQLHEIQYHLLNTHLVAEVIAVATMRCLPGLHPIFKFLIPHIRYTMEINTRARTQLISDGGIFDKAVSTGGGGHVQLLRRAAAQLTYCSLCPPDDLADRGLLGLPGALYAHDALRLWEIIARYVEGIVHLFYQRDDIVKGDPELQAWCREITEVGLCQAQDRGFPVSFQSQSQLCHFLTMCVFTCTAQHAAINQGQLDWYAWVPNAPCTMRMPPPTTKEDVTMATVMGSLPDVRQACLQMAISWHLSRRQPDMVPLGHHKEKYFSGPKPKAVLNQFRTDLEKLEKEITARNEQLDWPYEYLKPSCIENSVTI
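Purified human 12hLO (150 nM final) in 25 mM Hepes, 0.01% Triton X-100, pH 7.0 was preincubated 15 min at room temperature with compound. Then 40 uM arachidonic acid was added, 30 min. Hydroperoxide was read by Fe-XO absorbance ratio 573/405 nm.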
DT40 TDP1 CPT – growth inhibition of DT40 Tdp1-/-;hTDP1 cells with camptothecin (screen for TDP1 inhibitors). chicken DT40 Tdp1-/-;hTDP1 cells + 20 nM CPT, ATP luminescence, 48 h. Potency, µM (doses to about 46.2 µM), for inactives: top-dose activity change, negative = growth inhibition, actives largely listed as inhibitors. 12% of 420,000 active. AID 686979; also: potency is read from the fitted curve at half-maximal effect; nearly all actives have a fitted effect of over 55% in size
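Cell growth measured by CellTiter-Glo luminescence after a minimum 48 h, 37 C compound exposure with 20 nM CPT in Tdp1-knockout DT40 cells stably expressing hTDP1, seeded 400/well; qHTS titration format.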
IL-1B inflam inh – inflammasome signaling inhibition, IL-1 beta readout; THP-1 LPS/ATP IL-1B secretion, AlphaLISA, 16 h; active compounds read low; activity change, % at 57.5 µM; 4.7% of 360,000 active; in the data active = activity change below about -50%; inconclusive = mostly about -30% to -49%
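Secreted IL-1B measured by AlphaLISA bead assay after 16 h compound exposure of THP-1 cells; compounds (final up to 57.5 uM) added 1 h before LPS (250 ng/mL) and ATP (1.25 mM) stimulation; lower signal means less secretion.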
TDP1 cell noCPT – qHTS for Inhibitors of human tyrosyl-DNA phosphodiesterase 1 (TDP1): qHTS in cells in absence of CPT; DT40 Tdp1-/- hTDP1 cells, no CPT, ATP luminescence, 48 h; Potency, µM (titrated, usually from 46.2 µM), for the others: at the top dose activity change, negative = growth inhibition, usual class: inhibitors; 15% of 420,000 active; AID 686978, 2013; also: potency is read from the fitted curve at half-maximal effect; nearly all actives have a fitted effect of over 55% in size
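Growth kinetics read by CellTiter-Glo luminescence after ≥48 hr at 37 °C. Cells: DT40 Tdp1-/- stably carrying human TDP1, 400 per well, compound exposure in the absence of CPT (DMSO vehicle).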
HT1080NT lethal – kills 2HG-producing HT-1080-NT fibrosarcoma cells | HT-1080-NT fibrosarcoma viability, CellTiter-Glo ATP luminescence, 48 h | Potency, µM (titrated, usually from 46.1 µM), for inactives: at the top dose activity, negative = less viability, most hits filed as cytotoxic | 1.6% of 360,000 active;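 also: NT is the 2HG producing partner of a matched IDH1 knockdown line; potency is read from the fitted curve at half-maximal effect; 0% = DMSO-treated cells and -100% = media-only wells without cells; nearly all actives have a fitted effect of over 55% in size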
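750 cells/well, RPMI + 5% FBS; 2 h settle, compound pin-transfer, 48 h at 37 degrees C. CellTiter-Glo 10 min RT, luminescence. Normalized to DMSO and media-only wells.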
HT1080 IDH1KD tx – toxicity to HT-1080 IDH1 knockdown cells (counter line); AID 686971; HT-1080 IDH1 knockdown viability, ATP luminescence, 48 h; Potency, µM (highest dose often 46.1 µM), inactives show at the top dose activity, negative = toxicity, usual class: cytotoxic; 2% of 360,000 active;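 also: potency is read from the fitted curve at half-maximal effect; 0% = DMSO wells and -100% = cell-free medium wells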
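After a 2 h attachment period, IDH1KD HT-1080 cells took pin-transferred compound for 48 h at 37 °C; ATP-based luminescence after 10 min room-temperature reagent incubation reported viability.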
* marks the source's active call; other numbers are inactive results; ? = inconclusive; . = not tested or not shown; [ ] = dose if it differs, or a comment. The sample as a whole holds a higher share of hits than the screen did. Unless noted, calls follow the shape of the dose curve; as a rule, active = well fitted curve in the direction sought with a large enough effect; inconclusive = small, poorly fitted or top-dose-only effect, or another doubt; inactive = no such curve, though single readings can be large; an effect the other way counts as inactive or inconclusive. Unless noted, % is scaled to controls: 0 for no effect and ±100 for the full control effect.

SMILES | 12-LOX inh | DT40 TDP1 CPT | IL-1B inflam inh | TDP1 cell noCPT | HT1080NT lethal | HT1080 IDH1KD tx
Cn1c(N/N=C2\CCCc3ccccc32)nc2c1c(=O)n(Cc1ccccc1)c(=O)n2C | -14.5% | 23.1µM* | 22.9 | ? | 4.2% | 9.2%
Cc1cc(Br)cc(C)c1OCCCCN(C)C | -20.3% | 29.1µM* | -20.9 | ? | ? | ?
O=C(CCNC(=O)N1CC(=O)Nc2ccccc21)NCc1cccc(Cl)c1 | 14.9% | 5.9% | 0.0 | ? | 16.5% | 1.4%
O=C(NC1CC1)c1ccc2c(c1)OCCCO2 | 20.7% | . | . | . | . | .
COc1cccc(C(=O)NC(=S)Nc2ccccc2N2CCCC2)c1 | ? | 23.1µM* | 2.0 | ? | -13.0% | -0.7%
CCCCOc1ccc(-c2cc(C(=O)NNC(=S)NCC)c3ccccc3n2)cc1 | ? | 23.1µM* | ? | 20.6µM* | 17.8µM* | ?
O=C(N1CCOCC1)C1(S(=O)(=O)c2ccccc2)CC=CC1 | 0.6% | -18.5% | 11.6 | -10.2% | 9.3% | 7.4%
COCOc1ccc(/C=C2/Oc3cc(OCOC)cc(OCOC)c3C2=O)c(OCOC)c1 | . | 13µM* | -11.6 | 23.1µM* | -0.9% | 2.5%
Cn1cc(C(=O)NCCNC(=O)CC2CCCCC2)c2ccccc21 | 4.8% | . | . | . | . | .
Fc1ccc2c(c1)C1OCCCC1C(c1ccccc1)N2 (centres undefined) | 12.7% | ? | 5.1 | 18.4µM* | ? | ?
C[C@@H]1COC(=O)[C@H](NC(=O)OCC2c3ccccc3-c3ccccc32)C/C=C\C[C@@H](CC(=O)N[C@@H](CO)Cc2ccccc2)C(=O)N1 | ? | 8.2µM* | 20.1 | 8.2µM* | 0.0% | 0.5%
Cc1oc(-c2ccccc2)nc1C(=O)Nc1ccccc1F | -0.1% | . | . | . | . | .
O=C(Nc1cccc(C(F)(F)F)c1)c1cccc(NC(=O)c2cc(=O)c3ccccc3o2)c1 | -21.6% | . | . | . | . | .
Cc1ccc(NC(=O)CN(C)S(=O)(=O)c2ccc(Br)s2)cc1F | -42.5% | 2.3% | -62.5* | ? | -11.1% | -10.9%
O=C(NCc1ccccc1)[C@]1(C(F)(F)F)C[C@H](CCc2ccccc2)CCCO1 | ? | -5.7% | 20.5 | -22.0% | 0.3% | 1.5%
CCOC(=O)[C@@H]1[C@H]2COc3cc(OC)ccc3[C@@H]2N2C(=O)N(c3ccc(C(F)(F)F)cc3)C(=O)[C@@]12C | -0.2% | ? | -2.3 | 13µM* | -0.7% | -3.4%
O=C(c1ccncc1)N1CC[C@H]2COC(=O)N2c2cc(F)ccc2C1 | 53.3%[176 µM] | . | . | . | . | .
COc1cccc(NC(=O)c2sc3nc(N4CCOCC4)c4c(c3c2N)CC(C)(C)OC4)c1 | -16.2% | 5.8µM* | . | 6.51µM* | . | .
Cc1c(Cc2ccccc2)c(=O)oc2c(CN(C)C)c(O)c(Cl)cc12 | -8.4% | ? | 18.1 | 16.4µM* | -2.2% | -25.9%
Cc1ccccc1S(=O)(=O)N1CCCC2(C1)Nc1cccnc1NC2=NC1CCCC1 (centres undefined) | 5.9% | . | . | . | . | .
Cc1ccc(Nc2nc(N/N=C\c3ccc4c(c3)OCO4)nc(N3CCOCC3)n2)cc1 | -1.0% | 8.2µM* | -28.4 | 9.2µM* | ? | 25.9µM*
CCN(C(=O)Cn1c(C(=O)OC)cc2sccc21)c1cccc(C)c1 | -4.2% | 23.1µM* | . | ? | . | .
CC1CCN(c2nc(SCCN(C)C)c(C#N)c3c2CCCC3)CC1 | -6.5% | . | . | . | . | .
COCCCNCCCOc1ccc(C(C)(C)c2ccccc2)cc1 | ? | ? | ? | 18.4µM* | -8.7% | 4.3%
CCOC(=O)c1c(C)oc2c1c(C=NCCO)c(O)c1ccccc12 | -4.5% | -68.9% | -111.5* | ? | ? | 23.1µM*
SMILES | 12-LOX inh | DT40 TDP1 CPT | IL-1B inflam inh | TDP1 cell noCPT | HT1080NT lethal | HT1080 IDH1KD tx
Cc1cccc(/C=C/c2nc3ccccc3c(=O)[nH]2)c1 | 1.1% | 20.6µM* | 3.2 | 14.6µM* | ? | ?
CCNC(=O)NC(=O)CN(Cc1ccccc1)CC(C)C(=O)OC (centres undefined) | 23.4% | . | . | . | . | .
COc1ccc(-c2ccc(C(=O)Nc3cccc(C(F)(F)F)c3)c3occc23)c(C)c1 | ? | 23.1µM* | -2.5 | 20.6µM* | -10.5% | -26.9%
COc1cc(NC(=O)c2ccc(-c3ccc(Br)cc3)o2)ccc1NC(=O)C(C)C | -3.0% | 14.6µM* | 0.0 | 18.4µM* | -6.5% | -8.0%
CCOC(=O)c1sc(CC(=O)Nc2ccccc2C)nc1C | 8.91µM* | . | . | . | . | .
Cc1ccc2c(c1)c(=O)c(C(=O)c1ccc3c(c1)OCO3)cn2Cc1cccc(F)c1 | 3.2% | ? | . | 16.4µM* | . | .
COCC1CN(C)CC12CCN(Cc1ccc(OC)c(OC)c1Cl)CC2 (centres undefined) | 92.6% | . | . | . | . | .
CCOC(=O)C1CCCN(C(=O)c2coc(COc3cccc(F)c3F)n2)C1 (centres undefined) | 24.7% | . | . | . | . | .
CCOc1ccc(CN(C)CC(O)COCc2ccc(OC)cc2)cc1OC (centres undefined) | -5.6% | . | . | . | . | .
CN(C)C(=O)COC(=O)c1ccccc1-c1nc2ccccc2s1 | 6.4% | . | . | . | . | .
Nc1cc(-c2ccccc2)ccc1O | ? | -20.2% | 14.5 | ? | . | .
Cc1cccc(NC(=O)CC2SC(=O)N(c3ccccc3)C2=O)c1 (centres undefined) | ? | 4.61µM* | 8.3 | 5.17µM* | 3.0% | 9.7%
Nc1ncccc1CN1CC[C@@H]2OCC(=O)N(c3ccccc3)[C@H]2CC1 | 4.8%[176 µM] | . | . | . | . | .
CCN1CCN(c2ccc(S(=O)(=O)N3CCCCC3)cc2NC(=O)c2ccc([N+](=O)[O-])o2)CC1 | ? | 8.2µM* | -24.9 | 7.31µM* | -1.0% | 2.3%
CCCCCNC(=O)c1nc(-c2c(F)cccc2F)oc1-c1ccccc1 | 2.1% | ? | -15.1 | 20.6µM* | -10.7% | -6.5%
CCn1cc(S(=O)(=O)N2CCCCC2c2noc(COCCOC)n2)cn1 (centres undefined) | 11.5% | . | . | . | . | .

Screening results (PubChem BioAssay)
